Growth data for seven compounds are collected here from PubChem BioAssay (NCI).

About 83,000 compounds went through this panel and 20% of them were active in at least one assay; those are over-represented in the sample as a whole.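 Each cell line was grown in a 96-well plate and treated with one concentration of compound for 48 hours. Values below 10 were considered active.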 Unmarked numbers belong to inactive results. Calls of active or inactive are those of the source.

Among the test systems are EKVX NSCLC; SN12C renal; UO-31 renal; TK-10 renal; ACHN renal; CAKI-1 renal; A498 renal; CCRF-CEM leukemia; MOLT-4 leukemia; SR leukemia; RPMI-8226 leukemia; OVCAR-8 ovarian; OVCAR-5 ovarian; OVCAR-4 ovarian; SK-OV-3 ovarian; IGROV1 ovarian; OVCAR-3 ovarian; HS 578T breast; NCI/ADR-RES ovarian; SK-MEL-2 melanoma.
Holding throughout (experiment): NCI-60 one-dose screen, 48 h (100 = growth as untreated, 0 = no growth, -100 = all killed)
Holding throughout (details): 10 µM

Regarding `COc1ccc(CCN2CCC(Nc3nc4ccccc4n3Cc3ccc(F)cc3)CC2)cc1`, the growth with EKVX NSCLC was 45.1%; with SN12C renal it was 34.1%; in the assay with UO-31 renal, -19.8% (active); with TK-10 renal, -6.61% (active); in the assay with ACHN renal, 12.5%; with CAKI-1 renal, -1.28% (active). Further, the growth in the assay with A498 renal is -9.07% (active); in the assay on CCRF-CEM leukemia it was -13.6% (active); in the assay on MOLT-4 leukemia, -40.7% (active); with SR leukemia it was -54.6% (active); in the assay with RPMI-8226 leukemia it was -20.2% (active); with OVCAR-8 ovarian, -40.4% (active). The growth in the assay on OVCAR-5 ovarian is 34.5%; in the assay with OVCAR-4 ovarian, 22.4%; in the assay with SK-OV-3 ovarian, 44%; in the assay on IGROV1 ovarian it was 41.2%; with OVCAR-3 ovarian, 28.3%; in the assay with HS 578T breast it was -40.2% (active). Further, in the assay on NCI/ADR-RES ovarian, the growth is 37.7%.
For the compound `COc1ccc(-c2nn(-c3cccc(Cl)c3)cc2-c2c(C#N)c(N)n(N)c(=O)c2C#N)cc1`, the growth is 77.4% with SK-MEL-2 melanoma; 68.9% with SN12C renal; 59.8% in the assay on TK-10 renal; 87.2% with ACHN renal; 56.8% with CCRF-CEM leukemia; 73.3% with OVCAR-8 ovarian. Besides, the growth in the assay with OVCAR-5 ovarian is 84.4%; with SK-OV-3 ovarian it was 95%; in the assay on OVCAR-3 ovarian, 72.4%; in the assay with HS 578T breast, 58.2%; in the assay with NCI/ADR-RES ovarian, 90.4%.
Consider `COc1ccc(-c2nn(-c3cccc(Cl)c3)cc2/C=C2\NC(=S)N(c3ccc(Cl)cc3)C2=O)cc1`, for which the growth is -26.3% (active) in the assay on SK-MEL-2 melanoma; 20.4% in the assay with SN12C renal; 53.6% in the assay with UO-31 renal; 27.7% in the assay on TK-10 renal; 51.1% in the assay on ACHN renal; 21.9% in the assay with CCRF-CEM leukemia. Also, the growth in the assay with MOLT-4 leukemia was -22.9% (active); in the assay with SR leukemia, -69.6% (active); in the assay with OVCAR-8 ovarian, 21.9%; in the assay on OVCAR-5 ovarian, 53.7%; in the assay on OVCAR-4 ovarian, -62.1% (active); in the assay on SK-OV-3 ovarian it was -47.8% (active). Further, the growth in the assay with IGROV1 ovarian is -16.2% (active); with OVCAR-3 ovarian, 0.69% (active); in the assay with HS 578T breast, 25.8%; in the assay on NCI/ADR-RES ovarian, 7.34% (active).
As for `CCN(CC)CCCC(C)N=C(C1=C(C(=NC(C)CCCN(CC)CC)c2cccc(OC)c2)C(=O)NC1=O)c1cccc(OC)c1` (configuration not stated), the growth in the assay on SK-MEL-2 melanoma is -53.7% (active); with UO-31 renal, -97.2% (active); in the assay with TK-10 renal, -31.1% (active); in the assay on ACHN renal it was -64% (active); in the assay on CAKI-1 renal, -57.9% (active); in the assay on A498 renal, 18.7%. Besides, the growth with CCRF-CEM leukemia is -21.4% (active); in the assay with MOLT-4 leukemia, -15.7% (active); in the assay with SR leukemia, 2.6% (active); with RPMI-8226 leukemia, -30.6% (active); in the assay with OVCAR-8 ovarian, -11.3% (active); in the assay with OVCAR-5 ovarian, -3.07% (active). For the same compound, the growth in the assay with OVCAR-4 ovarian was -23.5% (active); in the assay on SK-OV-3 ovarian, 9.81% (active); in the assay with OVCAR-3 ovarian, -17.7% (active); with HS 578T breast it was 16.4%; in the assay with NCI/ADR-RES ovarian, 4.23% (active).
For `CC(=O)/C(=C/c1ccc(Br)cc1)C(=O)c1ccccc1`, the growth in the assay with SK-MEL-2 melanoma is 107%; in the assay with SN12C renal it was 69.1%; with UO-31 renal it was 57.4%; with ACHN renal, 56.1%; in the assay on CAKI-1 renal, 80.2%; with A498 renal, 91.6%. The growth with CCRF-CEM leukemia is -7.34% (active); with MOLT-4 leukemia it was -5.12% (active); with SR leukemia it was -16.8% (active); in the assay with RPMI-8226 leukemia it was -26.3% (active); in the assay on OVCAR-8 ovarian, 63.7%; in the assay on OVCAR-5 ovarian, 86.6%. In addition, the growth is 81.4% with OVCAR-4 ovarian; 120% with SK-OV-3 ovarian; 74% in the assay on IGROV1 ovarian; 81.9% in the assay on OVCAR-3 ovarian; 90.7% in the assay with HS 578T breast; 85.8% in the assay with NCI/ADR-RES ovarian.
Regarding `Cc1ccc(NC(=O)N2CCCCC2)cc1[N+](=O)[O-]`, the growth in the assay on SK-MEL-2 melanoma is 119%; in the assay on SN12C renal, 106%; with UO-31 renal it was 77.6%; with ACHN renal, 95%; with A498 renal, 107%; in the assay on CCRF-CEM leukemia, 7.44% (active). Besides, the growth in the assay with MOLT-4 leukemia was 137%; in the assay with SR leukemia, 39.3%; with RPMI-8226 leukemia it was 41.7%; with OVCAR-8 ovarian, 72.2%; in the assay with OVCAR-5 ovarian it was 101%; with OVCAR-4 ovarian, 111%. For the same compound, the growth in the assay with SK-OV-3 ovarian is 112%; with IGROV1 ovarian, 87.3%; with OVCAR-3 ovarian, 115%; in the assay with HS 578T breast it was 54.8%; with NCI/ADR-RES ovarian, 95.4%.
For `C[C@H]1[C@H](OC(=O)CCC(=O)O)O[C@@H]2O[C@]3(C)CC[C@H]4[C@H](C)CC[C@@H]1[C@@]24OO3`, the growth in the assay on EKVX NSCLC was 29.2%; with SN12C renal, 33.3%; in the assay on UO-31 renal it was 9.64% (active); in the assay on TK-10 renal, 46.8%; with ACHN renal it was 27%; with CAKI-1 renal, 16.7%. For the same compound, the growth is 80.6% in the assay on A498 renal; 39.7% in the assay with CCRF-CEM leukemia; 14.8% with MOLT-4 leukemia; -2.25% (active) with SR leukemia; 25.8% with RPMI-8226 leukemia; 23.4% in the assay with OVCAR-8 ovarian. Moreover, the growth was 44.3% in the assay with OVCAR-5 ovarian; 37.6% in the assay on OVCAR-4 ovarian; 92.9% with SK-OV-3 ovarian; 54.5% in the assay on IGROV1 ovarian; 30.8% with OVCAR-3 ovarian; 47.2% in the assay on HS 578T breast. In the assay with NCI/ADR-RES ovarian, the growth is 23.6%.
